Only a selection was taken, and hits are over-represented in it overall.
ID4 SMM: binders of human ID4 protein; small molecule microarray, Flag-ID4 binding, fluorescence F/B; calls only; actives 1.2% (n = 31,000); AID 624137; P47928; call rule not given here;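 note: a binder raises fluorescence above local background on the spot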
Target sequence (P47928 whole entry, looked up): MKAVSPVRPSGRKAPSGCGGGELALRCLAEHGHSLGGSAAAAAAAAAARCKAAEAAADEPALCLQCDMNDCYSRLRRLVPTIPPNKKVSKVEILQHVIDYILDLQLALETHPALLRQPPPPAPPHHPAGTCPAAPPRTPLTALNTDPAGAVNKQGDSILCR
NOMO-1 viab: STK33 inhibitor candidate reducing NOMO-1 cell viability; actives 7.5% (n = 37,000); NOMO-1 AML viability, CellTiter-Glo luminescence, 72 h; AID 2330; inhibition, % (concentration not given with the values); in the data active = inhibition above about 80%
STK33 kin inh: blocks human STK33 kinase activity; inhibition, % at 12.5 µM; AID 2322; Q9BYT3; ADP-Glo luminescence, MBP substrate; actives 0.44% (n = 27,000); in the data active = inhibition above about 20%
mut p53 react: re-activators of the mutant p53 pathway | SW480 PUMA-promoter luciferase, p53 mutant reactivation | activation, % at 9.98 µM | actives 1.5% (n = 28,000) | AID 624151; in the data active = activation above about 52%
The depositor's hits bear a star; i = inactive; u = inconclusive; x = no result shown; + = active, no number.

SMILES | ID4 SMM | NOMO-1 viab | STK33 kin inh | mut p53 react
COc1cc(O)c(C(=O)CCc2ccccc2)c(O)c1Cc1ccccc1O | i | u | -1 | x
Cc1c2cc(-c3cccs3)sc2nc2c(O)cc(=O)[nH]c12 | x | 29 | x | x
COc1cc2c3cc1Oc1c(OC)c(OC)cc4c1[C@@H](Cc1ccc(OC(=O)c5ccc([N+](=O)[O-])cc5)c(c1)Oc1ccc(cc1)C[C@@H]3N(C)CC2)N(C)CC4 | + | 98* | 4 | -2
COc1cc(-c2oc3cc(O)c(OC)c(O)c3c(=O)c2OC)ccc1O | x | 120* | 16 | -42
C[C@H]1CN([C@@H](C)CO)C(=O)Cc2cc(NS(C)(=O)=O)ccc2O[C@@H]1CN(C)Cc1ccc(C(=O)Nc2ccccc2N)cc1 | x | 16 | x | x
N#CC1=C(N)C(C#N)(C#N)C(c2ccccc2)C2=C1CCCC2 (stereo unspecified) | x | 88* | x | x
CCCN(C)C[C@H]1Oc2ncc(C#CC3CC3)cc2C(=O)N([C@@H](C)CO)C[C@H]1C | i | x | x | 6
C[C@@H]1CN([C@@H](C)CO)C(=O)c2cccc(NC(=O)NC3CCCCC3)c2O[C@@H]1CN(C)S(=O)(=O)c1ccc(Cl)cc1 | i | 43 | x | -23
CCc1cccc(-n2c(-c3ccco3)nc3c(cnn3-c3ccccc3Cl)c2=O)c1 | i | x | x | 8
Cc1ccc(OCC(=O)Nc2ncccn2)c(C)c1 | i | 11 | 1 | -9
O=c1occ(CO)c(O)c1CN1CCc2ccccc2C1 | i | x | x | -6
Cc1ccnc(SCC(=O)Nc2cccc3ccccc23)n1 | i | 6 | 0 | -13
C[C@@H]1CCCCO[C@@H](CN(C)C)[C@@H](C)CN([C@H](C)CO)C(=O)c2cc(NC(=O)c3ccccc3)ccc2O1 | i | 123* | x | 15
CC(=O)Nc1ccc(OCC(O)Cn2nc(C)cc2C)cc1 (stereo unspecified) | i | -3 | 0 | 3
Cc1ccc2ccc(C(Nc3ccccn3)c3cccc([N+](=O)[O-])c3)c(O)c2n1 (stereo unspecified) | i | 112* | -2 | -11
C[C@@H]1CCCCO[C@@H](CN(C)CC2CCCCC2)[C@@H](C)CN([C@H](C)CO)C(=O)c2cc(NC(=O)Nc3ccccc3)ccc2O1 | x | 122* | 0 | -7
C/C=C/C1=C(Cl)C(=O)[C@@H](O)[C@@]1(O)C(=O)OC | i | 108* | 4 | 26
C[C@@H]1CCCCO[C@@H](CN(C)Cc2ccc(Cl)c(Cl)c2)[C@@H](C)CN([C@H](C)CO)C(=O)c2cc(NC(=O)Nc3ccccc3)ccc2O1 | x | 103* | 0 | x
C[C@H](CO)N1C[C@H](C)[C@H](CN(C)C)Oc2ccc(NC(=O)NC3CCCCC3)cc2C1=O | i | 13 | x | -11
O=c1cc(-c2ccccc2)oc2c(O)c(O)ccc12 | x | 101* | 14 | x
C[C@H](CO)N1C[C@H](C)[C@@H](CN(C)Cc2ccc(-c3ccccc3)cc2)Oc2ccc(NS(=O)(=O)c3ccc(Cl)cc3)cc2C1=O | x | 62 | x | x
Cc1ccc(S(=O)(=O)Nc2ccc3c(c2)CC(=O)N([C@H](C)CO)C[C@@H](C)[C@H](CN(C)Cc2ccc(C(=O)Nc4ccccc4N)cc2)O3)cc1 | x | 37 | x | x
C[C@@H]1CN([C@H](C)CO)C(=O)c2cc(NC(=O)Nc3ccccc3)ccc2O[C@@H]1CN(C)Cc1ccncc1 | i | -5 | x | 4
CNC[C@@H]1Oc2ccc(NS(=O)(=O)c3ccccc3)cc2C(=O)N([C@@H](C)CO)C[C@H]1C | + | -7 | -1 | 3
C[C@@H]1CN([C@H](C)CO)C(=O)Cc2cc(NS(=O)(=O)c3ccc(Cl)cc3)ccc2O[C@H]1CN(C)Cc1ccc(Oc2ccccc2)cc1 | x | 112* | x | x
SMILES | ID4 SMM | NOMO-1 viab | STK33 kin inh | mut p53 react
Cc1noc(C)c1S(=O)(=O)Nc1ccc2c(c1)C(=O)N([C@H](C)CO)C[C@H](C)[C@@H](CN(C)C)O2 | i | 6 | x | 5
Cc1noc(C)c1S(=O)(=O)N(C)C[C@@H]1Oc2ccc(NS(=O)(=O)c3cccs3)cc2CC(=O)N([C@@H](C)CO)C[C@@H]1C | i | 1 | -2 | 3
C[C@H](CO)N1C[C@H](C)[C@H](CN(C)Cc2ccc(C(=O)O)cc2)Oc2ccc(NS(=O)(=O)c3cn(C)cn3)cc2C1=O | x | -7 | 3 | x
Cc1ccc(C)c(OCC(=O)Nc2cccc(-c3nnc(-c4ccco4)o3)c2)c1 | i | 76 | 13 | 102*
C=C(C)[C@@]12O[C@@H]1[C@@]1(C)C(=CC2=O)CC[C@@H](O)[C@@H]1C | i | 114* | -3 | x
C[C@@H]1CCCCO[C@@H](CN(C)Cc2ccc(C(F)(F)F)cc2)[C@@H](C)CN([C@H](C)CO)C(=O)c2cc(NC(=O)Cc3ccccc3)ccc2O1 | x | 106* | 8 | x
CCOc1ccc(Cl)cc1S(=O)(=O)n1cnc2ccccc21 | i | 114* | 0 | -5
COc1cc(N)c(Cl)cc1C(=O)CCC1CCN(CCNS(C)(=O)=O)CC1 | i | x | x | 4
C[C@H](CO)N1C[C@H](C)[C@H](CN(C)Cc2ccc3c(c2)OCO3)Oc2ccc(NC(=O)CCCCCC(=O)Nc3ccccc3N)cc2C1=O | x | 47 | x | x
CN(C)c1ccc(/C=C2/C(=O)Nc3ccccc32)cc1 | x | 40 | 34* | -11
CCn1c(Cn2nnc3ccccc32)nnc1SCC(=O)c1ccc(Br)cc1 | x | 8 | x | x
NNC(=O)CCn1c(-c2ccccc2)c(-c2ccccc2)c2ccccc21 | i | x | x | -6
C[C@@H]1CN([C@@H](C)CO)C(=O)c2cc(NS(=O)(=O)c3ccccc3)ccc2O[C@H]1CN(C)C(=O)Nc1ccc(C(F)(F)F)cc1 | i | 19 | x | -14
C[C@@H]1CN([C@@H](C)CO)C(=O)c2cc(NS(=O)(=O)c3cccs3)ccc2O[C@H]1CN(C)C(=O)Nc1ccc(F)cc1 | i | 1 | x | 2
C[C@@H]1CN([C@H](C)CO)C(=O)Cc2cc(NC(=O)Nc3ccccc3)ccc2O[C@@H]1CN(C)C(=O)Nc1ccc(F)cc1 | i | -8 | -7 | 6
CC(C)NC(=O)Nc1cccc2c1O[C@@H](CN(C)Cc1ccc(C(=O)Nc3ccccc3N)cc1)[C@@H](C)CN([C@H](C)CO)C2=O | x | 71 | x | x
O=c1c(O)c(-c2ccc(O)c(O)c2)oc2cc(O)cc(O)c12 | i | 58 | 38* | 41
COc1cc(CO)ccc1OCC(=O)Nc1ccccc1F | i | -6 | -2 | 64*
C[C@H]1CN([C@@H](C)CO)C(=O)c2cccc(NC(=O)Nc3ccc(C(F)(F)F)cc3)c2O[C@@H]1CN(C)Cc1ccc(-c2ccccc2)cc1 | x | 85* | -1 | x
CCOc1ccc2nc(SCC(=O)Nc3cccc(C)c3C)sc2c1 | i | -1 | -2 | 2
C[C@H]1CN([C@@H](C)CO)S(=O)(=O)c2ccc(-c3ccc(F)cc3)cc2O[C@H]1CN(C)Cc1ccccc1C(=O)O | i | x | x | 5
C[C@H](CO)N1C[C@H](C)[C@H](CN(C)Cc2ccc(-c3ccccc3)cc2)Oc2ccc(NS(=O)(=O)c3ccc(Cl)cc3)cc2C1=O | x | 114* | x | x
COCCNc1nc2c(c(=O)n(C)c(=O)n2C)n1Cc1ccc(Cl)cc1Cl | i | 15 | 2 | -18

Assay outcomes: PubChem BioAssay, Broad Institute
